# Over roughly 33,000 sequences, “E-score (-0.5 to 0.5)” has its median near -0.043; the highest 2% begin near 0.37. The entries come from a sample that favours the highest values as a whole.
# Target: T1, Upc2 (UniProt Q12151)
# T1 sequence: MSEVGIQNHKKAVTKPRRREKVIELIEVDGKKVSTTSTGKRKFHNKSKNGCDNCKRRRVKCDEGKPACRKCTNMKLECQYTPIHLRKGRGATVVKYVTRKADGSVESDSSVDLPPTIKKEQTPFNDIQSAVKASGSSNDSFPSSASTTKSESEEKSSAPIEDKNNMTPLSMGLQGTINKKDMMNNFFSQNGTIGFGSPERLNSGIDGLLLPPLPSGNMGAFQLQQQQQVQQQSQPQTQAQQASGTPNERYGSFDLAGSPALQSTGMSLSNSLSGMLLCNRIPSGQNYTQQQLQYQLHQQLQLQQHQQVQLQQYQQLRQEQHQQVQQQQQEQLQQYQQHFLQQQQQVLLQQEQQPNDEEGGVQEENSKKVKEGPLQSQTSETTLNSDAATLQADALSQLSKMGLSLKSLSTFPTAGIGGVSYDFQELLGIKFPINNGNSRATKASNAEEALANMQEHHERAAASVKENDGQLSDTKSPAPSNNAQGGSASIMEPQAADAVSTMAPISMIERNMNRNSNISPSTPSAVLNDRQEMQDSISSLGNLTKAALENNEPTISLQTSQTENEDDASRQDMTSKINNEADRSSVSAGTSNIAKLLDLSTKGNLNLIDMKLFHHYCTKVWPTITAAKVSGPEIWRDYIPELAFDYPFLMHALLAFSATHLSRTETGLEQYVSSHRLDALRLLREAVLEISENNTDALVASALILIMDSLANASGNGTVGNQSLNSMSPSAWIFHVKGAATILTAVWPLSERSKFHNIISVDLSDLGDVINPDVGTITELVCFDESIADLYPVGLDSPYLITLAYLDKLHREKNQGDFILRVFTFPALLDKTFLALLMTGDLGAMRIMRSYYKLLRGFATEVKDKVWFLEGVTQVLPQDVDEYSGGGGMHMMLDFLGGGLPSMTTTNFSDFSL
# Assay: PBM E-score (8-mer binding enrichment) (E-score (-0.5 to 0.5)); higher = stronger / more preferred TF binding
# Conditions: protein concentration: 200 nM; construct: GST-full length
# Protocol: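 Universal 'all 10-mer' protein binding microarrays (Agilent AMADID 015681) probed with GST-tagged S. cerevisiae TFs (full-length or DBD) made by in vitro transcription/translation (PURExpress), about 100-200 nM. Bound TF was detected with fluorescent anti-GST. Each ungapped 8-mer (which stands for itself and its reverse complement) is scored by the PBM enrichment score (E-score), a modified Wilcoxon-Mann-Whitney statistic from -0.5 to +0.5, computed with the Universal PBM Analysis Suite. Scale: above 0.35 generally sequence-specific binding.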
row,Sequence,PBM E-score
1,AGCGAACA,0.19
2,AGTGTACA,-0.0815
3,CATTCACA,-0.114
4,CCGTATAG,0.485
5,CGTACAAG,0.442
6,ATCGAGAG,0.0513
7,ATTACGTG,-0.118
8,CTTAAAAG,-0.0494
9,CCTTACGC,0.193
10,TTTCCAAA,-0.0113
11,ATAGAGGC,-0.0461
12,TACGAGTA,0.453
13,ATTCGTTA,0.346
14,ATCGTCCG,-0.101
15,GCGTATTA,0.0994
16,AAAGTGTT,0.0836
17,TAACGATA,0.387
18,ATTTACGG,0.297
19,AAGAAGGC,-0.216
20,GCGTTTCA,-0.0903
21,GACGATAA,0.111
22,ATTGGGAC,-0.218
23,GTATAAAA,0.348
24,GCCTATAC,0.276
25,CCTTAACG,0.38

row,Sequence,PBM E-score
1,GTGTACGA,0.479
2,ACGACGGG,0.415
3,ATACGGTG,0.408
4,CCGCACTC,0.195
5,CAGGTACC,-0.112
6,CGCGTATC,0.253
7,ACAGCTAT,-0.0224
8,AGTGGTCC,-0.123
9,ACTTGTCA,-0.235
10,AAGCTTCG,0.145
11,GAGTCGGA,-0.0556
12,AGTACCGC,0.1
13,CCAACCCA,-0.236
14,CCTATGCC,-0.13
15,AAAGCATG,-0.169
16,AACGATCG,0.383
17,GCTCGTTA,0.39
18,AACGAGAA,0.422
19,AACGAACG,0.419
20,GAGGTCGC,-0.042
21,AGTTCGTA,0.439
22,ATGACTCA,0.029
23,AAAAACGG,0.117
24,GCGAGAGC,0.23
25,TCCGGGAA,-0.0708

row,Sequence,PBM E-score
1,ATCTCGTG,0.124
2,AAGAACGT,0.108
3,AGTCGTCA,-0.167
4,ATATACAA,-0.0498
5,ATATGAAG,-0.19
6,GGCACCAA,-0.0665
7,GTTCGTAA,0.424
8,AACCTAAC,-0.0536
9,CGGATACC,0.0516
10,TCGTAAGA,0.399
11,CTACAAGA,-0.194
12,CGTTAAGA,0.341
13,GTTAGCGA,0.194
14,CGTACAGA,0.41
15,GATACGGA,0.278
16,CTAGTGAA,-0.126
17,CCTCTGTA,0.0279
18,CACATACC,-0.12
19,AGTTAAAG,0.0271
20,AGCAGAGG,-0.293
21,CGTTCCAA,0.329
22,ATACGGTA,0.406
23,TAGTTGGA,-0.109
24,ACAAGCTC,-0.0437
25,CATAATCC,-0.0711

row,Sequence,PBM E-score
1,AGAACGAA,0.376
2,ACAAGCCT,-0.166
3,TCGTAAAA,0.481
4,AGTGTACC,-0.0597
5,GCTAACAC,-0.0792
6,CGAACGCG,0.185
7,CCTACGAC,0.232
8,CCACCAGA,-0.0981
9,CATCTTGG,-0.305
10,AAGTTATT,0.045
11,CCGTAAAC,0.396
12,TAAGGCCA,-0.013
13,ATCAGAGA,-0.167
14,GGCTGTGA,-0.125
15,GGAAGTAA,-0.0533
16,TACATCGA,0.038
17,TATCGCGA,0.182
18,CGTACAAA,0.421
19,AGTTCCAG,-0.188
20,ATTCACGA,0.0672
21,ATTCGTAA,0.399
22,CCCTATCA,-0.325
23,CGAACGCC,0.0792
24,GACCCACA,0.0499
25,AGGTCGTA,0.451

row,Sequence,PBM E-score
1,CAACCAGC,-0.203
2,AGAGCATG,-0.17
3,TCACGACA,-0.138
4,CTCTCGTC,0.0223
5,GCACGCGA,-0.0589
6,GGTATAAC,0.135
7,ACATACGG,0.354
8,CAGAACGC,-0.0286
9,AACTCGTA,0.455
10,CTCGTTCC,0.479
11,CCTTAGGC,-0.0987
12,CTGGTCAA,-0.17
13,CACGGCTC,-0.128
14,AAAGAATT,-0.0689
15,AGTACAAC,-0.0045
16,ATGAGTGA,-0.101
17,ACGAGTTA,0.392
18,CAAATAGA,-0.0516
19,GCGTACAC,0.33
20,AGTTATAC,0.333
21,TTGTAAAA,0.0751
22,AACCACAA,-0.077
23,ACGAGGGA,0.364
24,CGTTACGC,0.282
25,TGAAAAAA,0.0284

row,Sequence,PBM E-score
1,CCGACACC,0.0358
2,AGCCCTTC,-0.211
3,AACAGTTA,-0.135
4,AGTTTTCA,-0.0402
5,CCAAACGG,0.365
6,CTTCCACC,-0.173
7,AACCAAGG,-0.0086
8,AACGACAC,0.428
9,CACATACA,-0.107
10,AATAAACT,-0.0754
11,GATACGTA,0.254
12,ACCCTCTC,-0.197
13,AAACGAGC,0.489
14,ATCGCTTA,0.364
15,TCAGCGGA,-0.0114
16,GCACTGGA,-0.0891
17,AAACGAGG,0.481
18,TCGCATAA,0.383
19,CCATTTCA,-0.241
20,GGCGTTCA,0.0581
21,ATACGAAA,0.47
22,AGTACCAA,-0.0772
23,GCATCGTA,0.429
24,CGCGTAAG,0.205
25,AGCATCCG,0.106

row,Sequence,PBM E-score
1,GGAGTGAC,-0.0854
2,TCCGAACA,-0.0096
3,AAAGGTGT,0.0174
4,CATGTTAA,0.0636
5,TCAGGCAA,-0.146
6,CACGAGTG,0.0785
7,AGTATAGC,0.128
8,GCTCGTAC,0.477
9,CACGAAGC,0.017
10,AAACGATA,0.459
11,CCCTCGTA,0.465
12,AGCTTGAT,-0.129
13,CCGAGCCG,0.106
14,GTGAGAAC,-0.188
15,CCCAAGCG,-0.031
16,ATTCGATA,0.0034
17,AAACGTAT,0.328
18,AACACTGA,0.0163
19,GCTACGAA,0.395
20,GCGTAACA,0.118
21,TCACGAGA,0.0145
22,CGGGCTAG,-0.117
23,CTACAATC,0.0566
